This is a sample that favours compounds with a hit; in the whole collection about 7.8% have one here.
HCV inh = inhibitors of hepatitis C virus infection; Huh7.5.1 HCVcc-Cre infection, luciferase reporter, 44 h; Potency, µM (series often up to 41.8 µM), without a hit: at the top dose activity change, negative = inhibition, hits mostly inhibitors; hit rate 3.4% among 340,000; AID 651820; active = well fitted inhibition curve with a large enough effect; inconclusive = small, poorly fitted or top-dose-only effect, or another doubt; inactive = no such curve, though single readings can be large or run the other way; note: potency is the fitted concentration of half-maximal effect
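1,000 cells/well; 4 h culture; + compound; + HCVcc-Cre (~0.5 moi); 44 h; luciferase substrate, RT 15 min; read 15 sec.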
Lassa entry inh = inhibitors of Lassa virus binding or cell entry. Lassa virus pseudotype entry inhibition, cell reporter. Potency, µM (series often up to 37.9 µM), inactives show top-dose activity change, negative = inhibition, hits mostly inhibitors. hit rate 1.2% among 300,000. AID 540256; calls by dose curve; tested in HEK293 cells; note: potency is the fitted concentration of half-maximal effect; nearly all actives have a fitted effect of over 50% in size
Vaccinia mCherry = vaccinia inhibition (mCherry reporter); Potency, µM (top dose mostly 36.5 µM), inactives show at the highest dose activity change, negative = inhibition, hits mostly inhibitors; AID 720579; Vaccinia virus mCherry reporter infection, fluorescence; hit rate 0.63% among 310,000; calls by dose curve; tested in A549 cells; note: potency is the fitted concentration of half-maximal effect; nearly all actives have a fitted effect of over 35% in size
MARV entry inh = inhibitors of Marburg virus binding or cell entry. Marburg virus pseudotyped entry inhibition, cell reporter. Potency, µM (highest dose often 37.8 µM), inactives show at the highest dose activity change, negative = inhibition, hits mostly inhibitors. hit rate 1.8% among 300,000. AID 540276; calls by dose curve; tested in HEK293 cells; note: potency is the fitted concentration of half-maximal effect
VACV Venus inh = vaccinia inhibition (Venus reporter). hit rate 0.46% among 330,000. Potency, µM (highest dose often 36.5 µM), for inactives: at the highest dose activity change, negative = inhibition, usual class: inhibitors. Vaccinia virus Venus reporter expression, fluorescence. AID 720580; calls by dose curve; tested in A549 cells; note: potency is the fitted concentration of half-maximal effect; nearly all actives have a fitted effect of over 30% in size
HCMV inh = inhibitors of human cytomegalovirus; HFF cells, HCMV-luciferase reporter, 72 h; stronger effect = lower value; activity change, negative = inhibition, % at 57.5 µM; hit rate 4.5% among 410,000; in the data active = activity change below about -60%; inconclusive = no clear call, values can overlap the other calls; inactive = above about -39%
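Human foreskin fibroblasts infected with luciferase-reporter HCMV at MOI 1 PFU/cell, compounds at two doses. Luciferase measured 72 h post infection; normalized to buffer-only basal and Salinomycin (10uM) controls.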
Numbers without * were called inactive; [ ] = another dose, or the depositor's remark. % is set by controls: 0 for no effect and ±100 for the full control effect.

Screening CCCCNS(=O)(=O)c1ccc(OCC(=O)N2CCN(Cc3ccc4c(c3)OCO4)CC2)cc1 returned HCV inh 3.2µM* and HCMV inh -83*.
`CC(C)(CC(=O)N1CCN(c2ccc(Cl)cc2)CC1)CC1=NS(=O)(=O)c2ccccc2N1` gave HCV inh inconclusive, Lassa entry inh 11µM*, Vaccinia mCherry inconclusive, MARV entry inh inconclusive, VACV Venus inh inconclusive and HCMV inh inconclusive.
Screening O=c1nccc(N/N=C/c2ccccc2O)[nH]1 returned HCV inh inconclusive, Lassa entry inh inconclusive, Vaccinia mCherry 1µM*, MARV entry inh 5.6µM*, VACV Venus inh inconclusive and HCMV inh -91*.
Cc1ccc(S(=O)(=O)c2nnn3c2nc(NC2CCCCCC2)c2sccc23)cc1C was read as Lassa entry inh -22%[46.1 µM], Vaccinia mCherry -17%, VACV Venus inh inconclusive and HCMV inh -20.
Screening COc1ccc(CNC(=O)c2c(F)c(F)c(F)c(F)c2F)cc1 returned HCV inh inconclusive, Lassa entry inh 1%, Vaccinia mCherry 11µM*, MARV entry inh -28%, VACV Venus inh inconclusive and HCMV inh -102*.
Cc1ccccc1C(=O)NCc1ccc2c(c1)CCN2C(=O)c1ccccc1 was read as Lassa entry inh -30%[46.1 µM], Vaccinia mCherry -23%, VACV Venus inh inconclusive and HCMV inh -31.
CC1CCN(S(=O)(=O)c2ccc3c(c2)N(CC(=O)N2CCN(c4ccccc4)CC2)C(=O)CO3)CC1 was read as Lassa entry inh 21%[46.1 µM], Vaccinia mCherry -6%, MARV entry inh inconclusive, VACV Venus inh -2% and HCMV inh -15.
c1cc(OCCN2CC2)ccn1 was read as HCV inh inconclusive, Lassa entry inh -24%, Vaccinia mCherry -22%, MARV entry inh 7.1µM*, VACV Venus inh -10% and HCMV inh -100*.
CN1CCN(CC(=O)Nc2ccccc2C(F)(F)F)CC1 was read as HCV inh 8% and HCMV inh 29.
Screening CCCc1cc(-c2nc(N)ncc2-c2csc(C)n2)c(O)cc1OC returned HCV inh 1% and HCMV inh -18.
`O=C(c1cc(C2CC2)nn1-c1ccccc1)N1CCN(S(=O)(=O)c2ccccc2)CC1` gave HCV inh inconclusive, Lassa entry inh inconclusive, Vaccinia mCherry -14%, MARV entry inh -26%, VACV Venus inh -2% and HCMV inh inconclusive.
`c1ccc(CNc2ccc(N3CCOCC3)cc2)cc1` gave HCMV inh 19.
For Cc1ccc(C)c(N(C)C(=O)c2cc3c(=O)[nH]c4ccc(C)cc4c3s2)c1 the results were HCV inh 8.9µM*, MARV entry inh -1% and HCMV inh inconclusive.
For COC(=O)C1=C(c2cc3ccccc3s2)C[C@@H]2CC[C@H]1N2C(=O)NCC1CC1 the results were HCV inh inconclusive, Vaccinia mCherry inactive, VACV Venus inh -22% and HCMV inh -32.
`CCn1c(Oc2ccccc2)nc2c1c(=O)n(C)c(=O)n2C` gave HCV inh -8%, Lassa entry inh 3%, Vaccinia mCherry -9%, MARV entry inh 12%, VACV Venus inh 0% and HCMV inh -60*.
For Cc1ccsc1CN1CCc2nnc(CCNC(=O)c3ccc(F)cc3)n2CC1 the results were Vaccinia mCherry inactive and VACV Venus inh -18%.
`CCN(CC)S(=O)(=O)c1ccc2c(c1)N(CC(=O)NCCCN1CCN(c3cc(Cl)ccc3C)CC1)C(=O)CO2` gave Lassa entry inh inconclusive, Vaccinia mCherry -21%, MARV entry inh 13µM*, VACV Venus inh -17% and HCMV inh -74*.
Screening COc1ccccc1-c1ccnc(-n2ncc(C(=O)NC(c3cccnc3)C(F)(F)F)c2C)n1 (stereo not given) returned Vaccinia mCherry inconclusive and VACV Venus inh -27%.
`CCCCn1c(=N)n(CCOc2ccccc2OC)c2ccccc21` gave Lassa entry inh inconclusive, Vaccinia mCherry -19%[7.34 µM], MARV entry inh inconclusive, VACV Venus inh -20%[7.34 µM] and HCMV inh -71*.
Screening O=C(COc1ccc(S(=O)(=O)N2CCOCC2)cc1)N1CCN(Cc2ccc3c(c2)OCO3)CC1 returned HCV inh inconclusive, Lassa entry inh -7%, MARV entry inh -25% and HCMV inh -61*.
Cc1nnc(SCC(=O)N2CCN(C(=O)c3ccco3)CC2)n1C was read as HCV inh 14% and HCMV inh -4.
COC(=O)Cc1ccc(NC(=S)N2CCN(c3ccccn3)CC2)cc1 was read as HCV inh -11% and HCMV inh -24.
O=C(C1CCN(Cc2cccs2)CC1)N1CCN(Cc2ccc3c(c2)OCO3)CC1 was read as HCV inh inconclusive, Lassa entry inh 0%, Vaccinia mCherry -3%, MARV entry inh inconclusive, VACV Venus inh -10% and HCMV inh -104*.
For CCOC(=O)C1CCN(Cc2ccc(O)c3ncccc23)CC1 the results were HCV inh 10µM*, Lassa entry inh -25%, MARV entry inh inconclusive and HCMV inh inconclusive.
For O=S(=O)(NC1CC(NS(=O)(=O)OCC(Cl)(Cl)Cl)C2CCCCC12)OCC(Cl)(Cl)Cl (stereo not given) the results were HCV inh -8%, Vaccinia mCherry inconclusive and VACV Venus inh 11µM*.
For CCCc1ccc(-c2ccc(C(=O)O)cc2)nc1 the results were HCV inh 21%, Lassa entry inh 12µM*, Vaccinia mCherry -8%, MARV entry inh inconclusive, VACV Venus inh -3% and HCMV inh 42.
`CC(C)C[C@H]1CN([C@@H](Cc2ccc(O)cc2)CN2CCC[C@@H]2CN2C(=O)C(=O)NC[C@@H]2Cc2ccccc2)C(=O)C(=O)N1CC1CCCCCC1` gave HCV inh inconclusive, Vaccinia mCherry -22%, VACV Venus inh -14% and HCMV inh -65*.
Screening COC(=O)Cc1ccc(NC(=S)N2CCN(c3cc(Cl)ccc3C)CC2)cc1 returned HCV inh 10µM*, Lassa entry inh -25%, Vaccinia mCherry -19%, MARV entry inh inconclusive, VACV Venus inh -13% and HCMV inh -70*.
`COC(=O)C/C=C/[C@@H](C)[C@@H](Cc1ccccc1Br)OC` gave MARV entry inh -4%[14.2 µM].
For CCS(=O)(=O)c1ncc(Cl)c(C(=O)NCc2ccccc2)n1 the results were Lassa entry inh inconclusive, Vaccinia mCherry -14%, MARV entry inh inconclusive, VACV Venus inh -10% and HCMV inh -100*.
